Test results from the supplement of paper PMC11732987, “Enantioselective OTUD7B fragment discovery through chemoproteomics screening and high-throughput optimisation” (Communications Chemistry, 2025).

Key:
Experiment in all cases: log2 ratio of Biotin-Ahx-Ub-VS probe labelling (fragment/DMSO); higher = less target engagement (more negative = stronger competition), active = hit call of the paper (q ≤ 0.05, log2 ratio ≤ -1)
Conditions in all cases: compound concentration: 200 uM; treatment time: 3 h
[1] = biological target: T1, ALG13 (UniProt Q9NP73)
T1 sequence (whole entry): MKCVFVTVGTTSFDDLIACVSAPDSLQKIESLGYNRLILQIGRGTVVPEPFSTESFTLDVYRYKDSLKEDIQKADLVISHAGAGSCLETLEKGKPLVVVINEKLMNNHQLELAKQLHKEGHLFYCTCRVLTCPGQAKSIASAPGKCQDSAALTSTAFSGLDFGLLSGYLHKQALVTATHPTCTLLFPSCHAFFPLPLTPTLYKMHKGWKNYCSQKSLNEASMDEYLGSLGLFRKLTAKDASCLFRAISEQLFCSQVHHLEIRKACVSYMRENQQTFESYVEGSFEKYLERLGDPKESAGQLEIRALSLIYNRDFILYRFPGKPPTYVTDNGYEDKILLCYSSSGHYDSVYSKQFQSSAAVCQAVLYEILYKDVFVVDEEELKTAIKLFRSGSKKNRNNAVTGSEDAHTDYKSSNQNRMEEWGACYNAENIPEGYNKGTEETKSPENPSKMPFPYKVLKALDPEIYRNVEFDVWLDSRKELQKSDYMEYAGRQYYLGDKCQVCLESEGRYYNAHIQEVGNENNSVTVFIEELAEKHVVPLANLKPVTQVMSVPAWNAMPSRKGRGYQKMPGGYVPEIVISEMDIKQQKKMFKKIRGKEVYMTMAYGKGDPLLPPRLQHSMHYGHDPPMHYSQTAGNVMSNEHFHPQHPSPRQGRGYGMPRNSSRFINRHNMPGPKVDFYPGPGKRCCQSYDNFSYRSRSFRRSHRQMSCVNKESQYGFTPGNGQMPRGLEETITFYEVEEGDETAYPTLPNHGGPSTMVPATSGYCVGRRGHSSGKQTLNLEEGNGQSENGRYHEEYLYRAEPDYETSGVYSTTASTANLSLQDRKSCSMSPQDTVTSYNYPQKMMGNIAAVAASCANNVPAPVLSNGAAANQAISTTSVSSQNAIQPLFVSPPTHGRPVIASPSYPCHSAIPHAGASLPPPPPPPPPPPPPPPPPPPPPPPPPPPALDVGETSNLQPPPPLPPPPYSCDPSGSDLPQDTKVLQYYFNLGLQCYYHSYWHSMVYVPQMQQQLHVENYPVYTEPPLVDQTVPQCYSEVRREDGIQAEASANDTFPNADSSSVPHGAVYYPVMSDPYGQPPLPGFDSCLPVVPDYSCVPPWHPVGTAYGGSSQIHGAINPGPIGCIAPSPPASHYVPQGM
Method in brief: (§1)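 HEK293T lysate, 495 µg per sample in Tris/CHAPS/IGEPAL buffer with protease inhibitors, was treated in triplicate with fragment at 200 µM or vehicle for 3 h and then with Biotin-Ahx-Ub-VS at 0.5 µM final for 1 h. Labelled DUBs were NeutrAvidin-enriched, digested with LysC and trypsin, and run by diaPASEF LC-MS/MS. Spectronaut label-free quantities were global-median-normalised, and values are average log2 fragment/vehicle ratios by unpaired t-test on proteins with ≥2 unique peptides.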

[2] = biological target: ATXN3 (UniProt P54252)
Chain of ATXN3 (P54252 whole entry): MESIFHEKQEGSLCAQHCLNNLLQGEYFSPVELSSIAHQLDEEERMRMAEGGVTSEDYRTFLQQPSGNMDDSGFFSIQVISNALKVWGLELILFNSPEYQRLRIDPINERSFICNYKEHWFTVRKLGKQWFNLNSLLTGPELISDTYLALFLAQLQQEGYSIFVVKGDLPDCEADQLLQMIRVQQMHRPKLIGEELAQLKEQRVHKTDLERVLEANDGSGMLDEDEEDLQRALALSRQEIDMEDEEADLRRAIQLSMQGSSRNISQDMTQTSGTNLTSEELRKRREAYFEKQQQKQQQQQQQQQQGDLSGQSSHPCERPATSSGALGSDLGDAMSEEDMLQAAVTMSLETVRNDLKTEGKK
Method in brief: as §1

[3] = biological target: T2, BAP1 (UniProt Q92560)
T2 sequence (whole entry): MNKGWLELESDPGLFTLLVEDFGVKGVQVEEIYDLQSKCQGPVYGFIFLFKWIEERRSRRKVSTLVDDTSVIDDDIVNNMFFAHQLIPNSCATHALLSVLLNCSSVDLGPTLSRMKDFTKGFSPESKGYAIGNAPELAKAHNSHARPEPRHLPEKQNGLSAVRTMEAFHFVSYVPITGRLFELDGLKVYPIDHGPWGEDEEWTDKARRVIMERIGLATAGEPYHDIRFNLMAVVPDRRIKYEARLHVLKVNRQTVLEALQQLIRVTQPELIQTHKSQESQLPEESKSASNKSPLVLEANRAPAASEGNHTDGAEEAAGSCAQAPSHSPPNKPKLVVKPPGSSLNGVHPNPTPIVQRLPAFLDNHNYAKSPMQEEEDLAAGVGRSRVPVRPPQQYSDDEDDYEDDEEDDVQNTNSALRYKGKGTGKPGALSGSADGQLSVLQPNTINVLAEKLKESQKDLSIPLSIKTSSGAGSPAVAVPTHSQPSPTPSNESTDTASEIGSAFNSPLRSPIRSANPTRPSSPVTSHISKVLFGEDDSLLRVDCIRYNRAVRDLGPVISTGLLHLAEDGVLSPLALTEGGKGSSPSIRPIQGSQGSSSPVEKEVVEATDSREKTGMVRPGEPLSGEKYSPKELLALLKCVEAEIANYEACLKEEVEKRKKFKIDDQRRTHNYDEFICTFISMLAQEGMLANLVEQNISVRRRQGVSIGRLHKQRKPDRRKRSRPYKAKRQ
Method in brief: as §1

[4] = biological target: EIF3F (UniProt O00303)
Chain of EIF3F (O00303 whole entry): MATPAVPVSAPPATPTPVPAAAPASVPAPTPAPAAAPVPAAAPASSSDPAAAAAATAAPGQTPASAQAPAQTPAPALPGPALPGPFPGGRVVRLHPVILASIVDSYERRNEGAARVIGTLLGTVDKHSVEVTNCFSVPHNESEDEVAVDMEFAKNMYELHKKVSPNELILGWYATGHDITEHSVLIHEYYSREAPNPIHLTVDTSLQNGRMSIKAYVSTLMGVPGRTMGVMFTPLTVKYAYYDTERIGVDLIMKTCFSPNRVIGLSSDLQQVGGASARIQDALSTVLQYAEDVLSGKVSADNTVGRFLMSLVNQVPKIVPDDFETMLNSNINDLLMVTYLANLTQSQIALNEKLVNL
Method in brief: as §1

[5] = biological target: EIF3H (UniProt O15372)
Chain of EIF3H (O15372 whole entry): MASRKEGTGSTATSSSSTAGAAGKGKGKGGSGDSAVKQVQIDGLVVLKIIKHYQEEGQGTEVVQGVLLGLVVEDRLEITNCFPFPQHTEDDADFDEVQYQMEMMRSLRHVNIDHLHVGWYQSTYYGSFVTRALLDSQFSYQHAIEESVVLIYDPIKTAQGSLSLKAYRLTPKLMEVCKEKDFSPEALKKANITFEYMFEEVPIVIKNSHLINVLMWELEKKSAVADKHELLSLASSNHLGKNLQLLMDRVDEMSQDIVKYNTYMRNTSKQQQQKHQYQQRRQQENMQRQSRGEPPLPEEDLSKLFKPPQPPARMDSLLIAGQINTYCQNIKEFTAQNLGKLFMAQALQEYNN
Method in brief: as §1

[6] = biological target: T3, FAM105A (UniProt Q9NUU6)
T3 sequence (whole entry): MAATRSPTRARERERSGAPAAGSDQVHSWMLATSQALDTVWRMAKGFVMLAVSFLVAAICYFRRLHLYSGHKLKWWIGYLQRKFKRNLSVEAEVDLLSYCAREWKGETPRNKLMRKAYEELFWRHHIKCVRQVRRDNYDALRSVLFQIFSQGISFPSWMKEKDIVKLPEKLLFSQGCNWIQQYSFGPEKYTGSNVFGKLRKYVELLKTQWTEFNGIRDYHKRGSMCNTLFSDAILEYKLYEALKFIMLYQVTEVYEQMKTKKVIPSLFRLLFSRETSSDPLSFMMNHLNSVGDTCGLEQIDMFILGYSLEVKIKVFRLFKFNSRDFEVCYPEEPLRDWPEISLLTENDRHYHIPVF
Method in brief: as §1

[7] = biological target: OTUB1 (UniProt Q96FW1)
Chain of OTUB1 (Q96FW1 whole entry): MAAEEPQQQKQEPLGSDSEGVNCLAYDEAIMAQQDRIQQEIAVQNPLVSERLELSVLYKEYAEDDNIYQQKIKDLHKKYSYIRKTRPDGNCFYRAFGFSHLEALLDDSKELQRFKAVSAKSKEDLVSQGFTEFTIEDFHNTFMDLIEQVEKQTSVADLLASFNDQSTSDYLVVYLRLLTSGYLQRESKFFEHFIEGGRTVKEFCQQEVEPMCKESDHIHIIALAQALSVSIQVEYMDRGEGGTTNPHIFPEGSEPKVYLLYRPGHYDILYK
Method in brief: as §1

[8] = biological target: T4, OTUD4 (UniProt Q01804)
T4 sequence (whole entry): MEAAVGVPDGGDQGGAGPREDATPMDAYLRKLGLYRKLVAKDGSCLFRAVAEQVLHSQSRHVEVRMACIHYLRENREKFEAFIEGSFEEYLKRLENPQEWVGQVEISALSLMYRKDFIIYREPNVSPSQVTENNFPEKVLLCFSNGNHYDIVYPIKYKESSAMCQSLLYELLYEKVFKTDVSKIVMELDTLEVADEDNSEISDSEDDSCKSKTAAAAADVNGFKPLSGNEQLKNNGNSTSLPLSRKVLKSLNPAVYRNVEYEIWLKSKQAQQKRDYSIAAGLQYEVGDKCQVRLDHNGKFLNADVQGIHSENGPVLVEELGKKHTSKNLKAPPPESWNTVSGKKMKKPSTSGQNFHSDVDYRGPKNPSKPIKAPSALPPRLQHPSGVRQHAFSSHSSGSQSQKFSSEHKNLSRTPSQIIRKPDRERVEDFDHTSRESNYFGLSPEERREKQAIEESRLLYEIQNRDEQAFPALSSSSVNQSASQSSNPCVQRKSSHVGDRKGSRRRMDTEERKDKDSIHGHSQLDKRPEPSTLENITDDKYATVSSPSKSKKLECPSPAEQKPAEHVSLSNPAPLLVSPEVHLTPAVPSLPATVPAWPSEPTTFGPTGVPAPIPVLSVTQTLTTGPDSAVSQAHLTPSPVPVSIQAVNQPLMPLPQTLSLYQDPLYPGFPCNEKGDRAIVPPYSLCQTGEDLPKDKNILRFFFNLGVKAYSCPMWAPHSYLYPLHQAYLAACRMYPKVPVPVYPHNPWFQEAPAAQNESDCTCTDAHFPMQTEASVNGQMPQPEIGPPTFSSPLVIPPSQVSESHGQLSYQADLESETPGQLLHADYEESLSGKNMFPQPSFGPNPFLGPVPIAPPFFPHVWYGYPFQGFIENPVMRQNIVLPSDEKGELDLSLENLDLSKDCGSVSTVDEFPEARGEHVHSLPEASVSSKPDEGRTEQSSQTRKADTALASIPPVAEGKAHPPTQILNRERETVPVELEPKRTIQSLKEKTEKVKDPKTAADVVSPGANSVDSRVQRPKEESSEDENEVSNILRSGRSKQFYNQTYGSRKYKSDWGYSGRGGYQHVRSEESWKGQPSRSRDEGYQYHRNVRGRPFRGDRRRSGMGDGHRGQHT
Method in brief: as §1

[9] = biological target: T5, OTUD5 (UniProt Q96G74)
T5 sequence (whole entry): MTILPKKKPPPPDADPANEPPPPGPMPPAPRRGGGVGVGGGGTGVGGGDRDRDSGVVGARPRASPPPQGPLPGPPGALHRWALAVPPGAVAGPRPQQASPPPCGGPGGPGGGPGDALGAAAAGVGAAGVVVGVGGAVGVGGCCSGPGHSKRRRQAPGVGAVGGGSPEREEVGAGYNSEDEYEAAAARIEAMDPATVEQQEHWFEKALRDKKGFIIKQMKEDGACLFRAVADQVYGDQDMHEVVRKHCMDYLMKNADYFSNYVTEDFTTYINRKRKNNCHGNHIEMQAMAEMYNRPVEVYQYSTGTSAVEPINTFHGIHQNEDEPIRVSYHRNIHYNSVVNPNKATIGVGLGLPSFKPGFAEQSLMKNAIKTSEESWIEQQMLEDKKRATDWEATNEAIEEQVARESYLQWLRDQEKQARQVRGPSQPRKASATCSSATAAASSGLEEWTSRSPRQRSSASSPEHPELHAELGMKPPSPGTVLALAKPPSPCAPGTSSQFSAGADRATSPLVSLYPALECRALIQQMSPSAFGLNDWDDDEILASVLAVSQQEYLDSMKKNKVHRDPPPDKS
Method in brief: as §1

Measured: log2 ratio of Biotin-Ahx-Ub-VS probe labelling

Cl.O=C(CCl)N1CCN(Cc2ccccc2)CC1
inactive: [1] 0.239 | [2] -0.805 | [3] -0.734 | [4] -0.615 | [5] 0.134 | [6] -0.0745 | [7] -0.185 | [8] -0.316 | [9] -0.551
